Reference: PubChem BioAssay
Entries with a potency or affinity are not part of this list. Active and inactive are the calls of the source. The limit is not given here; nearly all actives have IC50 up to about 0.98 µM.

The compounds below were run against Calcium-dependent protein kinase 1 (Plasmodium falciparum (isolate 3D7)) (UniProt P62344) (assay: PfCDPK1 kinase inhibitors, biochemical, TCAMS library (AID 1159585;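 also: inhibitors leave more ATP so luminescence rises with inhibition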)). Conditions: recombinant PfCDPK1, Kinase-Glo ATP depletion luminescence.
Chain of Calcium-dependent protein kinase 1 (Plasmodium falciparum (isolate 3D7)) (P62344 whole entry, looked up): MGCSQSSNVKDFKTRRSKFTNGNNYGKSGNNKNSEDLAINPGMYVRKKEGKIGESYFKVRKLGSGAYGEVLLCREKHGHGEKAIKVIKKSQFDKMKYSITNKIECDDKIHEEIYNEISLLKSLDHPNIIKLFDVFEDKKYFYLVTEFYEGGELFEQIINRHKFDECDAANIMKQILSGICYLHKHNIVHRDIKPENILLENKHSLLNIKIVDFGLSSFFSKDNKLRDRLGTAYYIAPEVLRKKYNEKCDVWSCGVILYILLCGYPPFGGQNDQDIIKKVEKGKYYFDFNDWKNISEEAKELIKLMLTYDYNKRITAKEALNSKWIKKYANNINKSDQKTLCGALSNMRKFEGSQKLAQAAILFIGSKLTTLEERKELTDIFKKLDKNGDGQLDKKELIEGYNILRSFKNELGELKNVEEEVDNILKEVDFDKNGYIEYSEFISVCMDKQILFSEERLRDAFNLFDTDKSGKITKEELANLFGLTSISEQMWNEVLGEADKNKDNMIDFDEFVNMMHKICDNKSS
In the case of `COc1cc2nc(NCCc3ccccc3)nc(NCCCc3ccccc3)c2cc1OC`, the outcome is reported as “inactive”. For `COc1cc(C(=O)N2CC[C@@H](CCN3CCC4(CC3)CN(S(C)(=O)=O)c3ccccc34)C[C@H]2Cc2ccc(Cl)c(Cl)c2)cc(OC)c1OC`, the outcome was “inactive”. `COc1ccc(NC(=O)Nc2cccc(-c3cccc(-c4nc5ccc(F)cc5[nH]4)c3)c2)cc1` was tested, and the outcome was “inactive”. `CCCc1ccc(S(=O)(=O)NC2CCN(C(=O)Nc3ccc(I)cc3)CC2)cc1` was tested, and the outcome was “inactive”. For `O=C(Nc1cccc(-c2ccc(-c3nc4ccc(F)cc4[nH]3)cc2)c1)c1ccncc1`, the outcome was “inactive”. With `Cc1ccc2c(NN=CC=Cc3ccccc3)cc(C)nc2c1` the outcome was “inactive”. With `O=C1OC(c2ccccc2)(c2ccccn2)CN1C1CCN(Cc2cccn2-c2ccc(Cl)cc2)CC1` (stereo not given) the outcome was “inactive”. In the case of `CCN(CC)CCN(Cc1ccc(-c2ccc(C(F)(F)F)cc2)cc1)C(=O)Cn1c(CCc2cccc(F)c2F)nc(=O)c2ccc(C(F)(F)F)cc21`, the outcome is reported as “inactive”. With `N#Cc1cncc(-c2nc3c(N4CCC(Cc5ccccc5)CC4)cccc3n2C2CCNC2)c1` (stereo not given) the outcome was “inactive”. With `N#Cc1ccc(-c2cnc3ccc(NCc4ccc(S(N)(=O)=O)cc4)nn23)cc1` the outcome was “inactive”. In the case of `CCN(CC)CCN(Cc1ccc(-c2ccc(C(F)(F)F)cc2)cc1)C(=O)Cn1c(CCc2cc(F)cc(F)c2F)nc(=O)c2ccccc21`, the outcome is reported as “inactive”. With `CC(C)c1cc(Oc2c(I)cc(CCCc3ncc[nH]3)cc2I)ccc1O` the outcome was “inactive”. For `c1ccc2c(c1)ncc1c3ccccc3[nH]c21`, the outcome was “inactive”. With `CSc1ccc(CN2CCC(NC(=O)c3ccc(-c4ccc(N(C)C)cc4)s3)CC2)cc1` the outcome was “inactive”. `Cc1cc(NC(=O)Nc2cccc(N(C)C)c2)c2ccccc2n1` was tested, and the outcome was “inactive”. With `CN(CCN1CCCC1)c1nc2ccc(-n3cnc4cc(-c5ccc(Cl)cc5)sc4c3=O)cc2[nH]1` the outcome was “inactive”. With `CC(C)n1c(C2CCN(CC3CCN(C(=O)/C=C/c4ccc(Cl)c(Cl)c4)CC3)CC2)nc2ccccc21` the outcome was “inactive”. In the case of `Cc1ccc(NC(=O)Nc2ccc(Cl)c(C(F)(F)F)c2)cc1-c1ccc(C(=O)Nc2ccncc2)cc1`, the outcome is reported as “inactive”. In the case of `O=S(=O)(c1cccc(C(F)(F)F)c1)N1CCC(CO)(Cc2cccc(C(F)(F)F)c2)CC1`, the outcome is reported as “inactive”. In the case of `CCOc1ccc(CCC(=O)O)cc1OCC`, the outcome is reported as “inactive”. With `COc1ccc2nccc([C@@H](O)CN3CCC(NCc4nc5c(C#N)cccc5[nH]4)CC3)c2c1` the outcome was “inactive”. With `COc1ccc(C(O)CNC(C)CCc2ccccc2)cc1C(F)(F)F` (stereo not given) the outcome was “inactive”. `COc1cccc2cc(C(=O)N[C@@H](CC(C)C)C(=O)N[C@H](/C=N/NC(=O)c3ccccc3)Cc3cnc[nH]3)oc12` was tested, and the outcome was “inactive”. With `O=C(NCc1cccc2ccccc12)C1CCCN(C(=O)c2ccc(O)c(-c3ccc(Cl)c(Cl)c3)c2)C1` (stereo not given) the outcome was “inactive”. In the case of `Cc1ccccc1C1CCN(C2CCC(NC(=O)c3cncc(-c4ccccc4)c3)CC2)CC1` (stereo not given), the outcome is reported as “inactive”. For `O=S(=O)(NC1CCN(c2ccnc3cc(Cl)ccc23)C1)c1ccc(C(F)(F)F)cc1` (stereo not given), the outcome was “inactive”. With `O=C(Nc1ccc(OC2CCN(Cc3ccsc3)C2)c(Cl)c1)c1ccsc1` (stereo not given) the outcome was “inactive”. For `O=C(CCc1cnc[nH]1)Nc1cccc(-c2ccc(-c3nc4ccccc4[nH]3)s2)c1`, the outcome was “inactive”. For `Cc1cccc2c3c([nH]c12)C1(CCN(CCc2ccccc2)CC1)NC(C(=O)NCc1ccccc1)C3` (stereo not given), the outcome was “inactive”. With `Cc1cc(CNC(=O)c2ccc(-c3ccc(-c4nc5ccc(C(F)(F)F)cc5[nH]4)s3)cc2)on1` the outcome was “inactive”. `Oc1ccc(CCNc2nc(NCCOc3cccc4ccccc34)nc(N3CCNCC3)n2)cc1` was tested, and the outcome was “inactive”. In the case of `Nc1c(Cl)cc(C(O)CNCCCCCCOCCc2ccc(CO)s2)cc1Cl` (stereo not given), the outcome is reported as “inactive”. For `N#Cc1ccc(NC(=O)c2ccc(C(=O)NCCCCN3CCC(c4ccc5c(c4OCCOC4CCCCO4)CCCC5)CC3)cc2)cc1` (stereo not given), the outcome was “inactive”. In the case of `CCCc1cc(Cc2cnc(N)nc2N)cc(CCC)c1O`, the outcome is reported as “inactive”. In the case of `CCn1c(C)cc(C=C2SC(=Nc3ccccc3)NC2=O)c1C`, the outcome is reported as “inactive”. With `COc1cccc(CNC(=O)[C@H]2CNCCN2C(=O)CCCc2ccccc2)c1` the outcome was “inactive”. With `Clc1ccc(CNc2nc(NCCc3cnc[nH]3)nc(N3CCCC4CCCCC43)n2)cc1` (stereo not given) the outcome was “inactive”. `CS(=O)(=O)c1ccc(CNCc2cccc(-c3ccc(-c4nc5ccc(C(F)(F)F)cc5[nH]4)cc3)c2)cc1` was tested, and the outcome was “inactive”. In the case of `O=C(NCc1cccc(C(F)(F)F)c1)C(c1cc2ccccc2o1)N1CCN(C(c2ccccc2)c2ccccc2)CC1` (stereo not given), the outcome is reported as “inactive”. In the case of `CCOc1ccccc1C(=O)N1CCc2cc3nccc(N4CCN5CCC[C@H]5C4)c3cc21`, the outcome is reported as “inactive”.
